How the values were obtained:
Assay in all cases: PBM binding z-score (relative to random genomic background probes); higher = stronger binding; sequences stand for … in GC…GCGATTGACAGCGTAGAATGAAGG
[1] = tested on: FXR:RXRa (NR concentration 270 nM, RXRa partner concentration 90 nM)
Method in brief: (§1)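 Antibodies against each partner of ligand-free nuclear receptor dimers (one per run) detected binding on custom Agilent 4×180K protein-binding microarrays after 1 h incubation. The double-stranded probes had 34-nt variable regions carrying direct-repeat seeds, single-nucleotide variants, half-site ablations and random human genomic background sequences. Binding z-scores, from regression-normalized fluorescence, use the random background probes as reference.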

[2] = tested on: LXRa:RXRa (NR concentration 270 nM, RXRa partner concentration 90 nM)
Method in brief: as §1

[3] = tested on: LXRa homodimer (NR concentration 270 nM)
Method in brief: as §1

[4] = tested on: LXRb:RXRa (NR concentration 270 nM, RXRa partner concentration 90 nM)
Method in brief: as §1

[5] = tested on: LXRb homodimer (NR concentration 270 nM)
Method in brief: as §1

[6] = tested on: PPARa:RXRa (NR concentration 270 nM, RXRa partner concentration 90 nM)
Method in brief: as §1

[7] = tested on: PPARg:RXRa (NR concentration 180 nM, RXRa partner concentration 90 nM)
Method in brief: as §1

[8] = tested on: PPARg:RXRa 270nM:90nM, anti-RXR (NR concentration 270 nM, RXRa partner concentration 90 nM)
Method in brief: as §1

[9] = tested on: PPARg:RXRa 30nM:10nM, anti-RXR (NR concentration 30 nM, RXRa partner concentration 10 nM)
Method in brief: as §1

[10] = tested on: PPARg:RXRa 90nM:30nM, anti-RXR (NR concentration 90 nM, RXRa partner concentration 30 nM)
Method in brief: as §1

[11] = tested on: PPARg:RXRa DBDmut IVT, anti-RXR (DBD mutation: RXRa K156A/R161A, NR concentration 270 nM, RXRa partner concentration 90 nM)
Method in brief: as §1

[12] = tested on: PPARg:RXRa IVT, anti-PPARg (NR concentration 270 nM, RXRa partner concentration 90 nM)
Method in brief: as §1

[13] = tested on: PPARg DBDmut:RXRa IVT, anti-PPARg (DBD mutation: PPARg1 K132A/R137A, NR concentration 270 nM, RXRa partner concentration 90 nM)
Method in brief: as §1

[14] = tested on: PPARg DBDmut IVT, anti-PPARg (DBD mutation: PPARg1 K132A/R137A, NR concentration 270 nM)
Method in brief: as §1

[15] = tested on: PPARg homodimer (NR concentration 180 nM)
Method in brief: as §1

[16] = tested on: PXR:RXRa (NR concentration 270 nM, RXRa partner concentration 90 nM)
Method in brief: as §1

[17] = tested on: PXR homodimer (NR concentration 270 nM)
Method in brief: as §1

[18] = tested on: RARa:RXR (NR concentration 270 nM, RXRa partner concentration 90 nM)
Method in brief: as §1

[19] = tested on: RARa homodimer (NR concentration 270 nM)
Method in brief: as §1

[20] = tested on: RARb:RXRa (NR concentration 270 nM, RXRa partner concentration 90 nM)
Method in brief: as §1

Sequence | PBM binding z-score [1] | PBM binding z-score [2] | PBM binding z-score [3] | PBM binding z-score [4] | PBM binding z-score [5] | PBM binding z-score [6] | PBM binding z-score [7] | PBM binding z-score [8] | PBM binding z-score [9] | PBM binding z-score [10] | PBM binding z-score [11] | PBM binding z-score [12] | PBM binding z-score [13] | PBM binding z-score [14] | PBM binding z-score [15] | PBM binding z-score [16] | PBM binding z-score [17] | PBM binding z-score [18] | PBM binding z-score [19] | PBM binding z-score [20]
CTACCAAGGTGAACAAGGTCGCTGATTACTATTC | 1.1 | 1.05 | -0.405 | 1.37 | -0.68 | 2.38 | 1.17 | 1.36 | -0.0103 | 0.78 | 2.41 | 2.81 | 0.217 | 0.423 | 0.663 | 1.7 | 0.349 | 1.89 | -0.144 | 2.17
TCACATAGGTAAATGCTAGGTGAAAGTCCGATCT | 0.401 | 0.564 | -0.036 | 0.378 | -0.343 | 1.03 | 0.475 | 1.83 | 3.11 | 2.49 | 2.22 | 1.12 | 0.19 | -0.0289 | -0.198 | 0.34 | -0.0319 | 0.692 | -0.153 | 0.251
CCGACTGGGACAGAAAGGTTACCATACCATCCGG | 0.177 | 0.493 | -0.124 | 0.512 | -1.05 | 1.71 | 1.4 | 1.74 | 0.364 | 1.34 | 0.593 | 1.09 | -0.448 | -0.875 | 1.09 | 1.01 | 0.0178 | 1.63 | -0.302 | 1.47
CCTCGGAGGACAACAGGAGGTGAGAGCTGCCAGA | -0.0702 | -0.357 | -0.536 | -0.619 | -0.875 | -0.108 | 0.133 | -0.73 | -0.83 | -0.93 | 0.262 | 0.245 | -1.46 | -1.64 | -0.411 | -0.513 | -0.0477 | -0.183 | -0.132 | 1.13
CCGAGTAGGTTATGGGGCATTGAGGCAACGGTGA | 0.345 | 0.579 | -0.265 | 0.437 | -0.0283 | 2.09 | 3.48 | 4.63 | 2.18 | 4.57 | 3.23 | 3.52 | -0.234 | 0.034 | 1.19 | -0.0257 | 0.241 | 0.37 | 0.756 | 0.976
ACTATTTGTTGAGACGAGGGCAACCGATAGGTTG | 0.374 | 0.535 | 0.28 | 0.453 | 0.762 | 0.255 | 0.623 | 0.216 | 0.23 | 0.0132 | 0.443 | 0.881 | 1.52 | 1.09 | 0.629 | 0.581 | 0.979 | 0.391 | 0.779 | 1.07
AGAATGAGGTTATACGTATATCAGGGAAGAAAGT | 2.23 | 2.1 | 0.245 | 2.04 | 0.468 | 3.47 | 2.58 | 2.29 | 1.04 | 1.85 | 2.88 | 2.25 | 1.21 | 1.56 | 1.21 | 1.45 | 0.473 | 1.92 | 0.666 | 1.44
TCAGCTAGGTCAACGATGGTCAGCTAATCTGCTA | 3.13 | 2.34 | -0.215 | 1.41 | -0.491 | 3.2 | 2.64 | 2.95 | 2.5 | 2.66 | 4.15 | 4.22 | -0.361 | -0.524 | 1.38 | 1.42 | -0.591 | 1.96 | -0.477 | 4.05
CGGCCAAGGTCAAGGTCAGTGAAAGAGACTCGAA | 7.61 | 5.58 | 0.407 | 4.63 | 0.323 | 6.12 | 6.44 | 6.23 | 2.33 | 4.85 | 3.44 | 4.67 | 0.246 | -0.532 | 3.93 | 5.02 | 0.799 | 5.17 | 1.18 | 5.71
TCTTTTAGTTGATTAGGGCAACCGAAACAGCGGA | 1.17 | 0.955 | 0.422 | 0.976 | 2.11 | 1.45 | 0.152 | 2.66 | 4.27 | 3.34 | 2.25 | 2.54 | 2.77 | 2.73 | 1.2 | 0.77 | 0.929 | 0.951 | 1.25 | 1.79
GCGACTGGGGCAAAGCAGATTACCATAAGGTTGG | -0.443 | -0.606 | -0.499 | -0.352 | -0.97 | 0.454 | 1.36 | 0.951 | 0.202 | 0.481 | 4.66 | 3.29 | -0.663 | -0.34 | -0.207 | -0.451 | -0.273 | -0.203 | -0.607 | 0.381
CCGACTGGGGGATAAGGTTACCATAAGCCAGCCC | 0.506 | 2.65 | -0.0985 | 2.4 | 2.01 | 1.91 | 1.43 | 2.38 | 1.06 | 2.07 | 0.611 | 1.85 | 1.28 | 1.34 | 0.934 | 1.15 | -0.306 | 1.64 | 0.448 | 0.896
CGTCCAAGGTGAGAGAGGTCAGTGAATGCCGAGT | 2.18 | 2.18 | 0.878 | 2.05 | -0.732 | 3.11 | 1 | 1.7 | 0.115 | 1.07 | 2.16 | 2.49 | -1.39 | -1.25 | 2.8 | 3.75 | 2.87 | 3.54 | 0.726 | 3.46
CCTAGTTGGTCAGGATGTCACACACCGGATATGA | -0.184 | -0.0235 | 0.256 | 0.227 | 0.348 | 0.0864 | 0.898 | 0.76 | -0.14 | 0.424 | 0.536 | 1.16 | 0.182 | 0.583 | 1.42 | 0.0986 | 0.254 | 0.0158 | 1.18 | 0.798
